Source: PubChem (Broad Institute)
aSyn 5UTR act: Activators via SNCA 5'UTR binding, MLPCN; hit rate 7.1% among 300,000; alpha-synuclein 5'UTR reporter, activators screen; activity score, % (tested at 7.5 µM), hits read low; in the data active = activity score below about -60%
Numbers without * were called inactive; ! = not confirmed by another sample. A selection follows.

SMILES | aSyn 5UTR act
O=C(NCc1ccncc1)Nc1ccc2c(c1)OCO2 | -64.3*
O=C(CSc1ncc(-c2ccc(F)cc2)n1Cc1ccco1)Nc1ccc2c(c1)OCO2 | -150.5*
COc1ccc(C(=O)Nc2ccc3c(c2)OCCO3)cc1Br | -255.2*
COc1ccc(C(=O)CSc2cc(C)[nH]c(=O)n2)cc1 | -85.6*
Cn1c(=O)c2c(nc(NCc3ccco3)n2C/C=C/c2ccccc2)n(C)c1=O | 90.4
O=S(=O)(Cc1cc(-c2ccccc2)no1)c1ccccc1 | -77.1*
COc1ccc(Nc2ncnc3ccccc23)cc1 | -152.0*
Cc1cccc(-c2cc3nc(C)cc(C)n3n2)c1 | -235.3*
Cc1c(C(=O)NC2CCOC2)oc2c(F)cccc12 (configuration not stated) | -147.6*
O=C(Nc1nnc(-c2ccco2)o1)c1ccc([N+](=O)[O-])s1 | -71.1*
COc1ccc2c(c1)CC/C(=C\c1ccc(C)o1)C2=O | -170.2*
CCN(CC)c1ccc(C(=O)OCC(=O)Nc2sccc2C#N)cc1 | -176.5*
Cc1cc2cc(NC(=O)c3ccco3)ccc2[nH]1 | -141.2*
Cc1ccc(NC(=S)N/C(=N/S(=O)(=O)c2ccccc2)c2ccccc2)cc1 | -205.1*
O=C(Cn1cnc2c(oc3nc4c(cc32)CCCC4)c1=O)Nc1cccc(Cl)c1 | 66.3
Cc1nc(CSc2ccc(Br)cc2)cs1 | -71.3*
O=C(Nc1nc2ccccc2s1)c1ccc(Cl)s1 | -170.3*
CC1=C(C)CC(C(=O)NCC(=O)c2ccccc2)C(C(=O)O)C1 (configuration not stated) | -169.1*
Cn1cnc2cc(NC(=O)c3cccs3)ccc21 | -97.1*
COc1ccc(CCn2c(=N)c(C(=O)NCCN3CCOCC3)cc3c(=O)n4cccc(C)c4nc32)cc1OC | -92.5*
CC(C)OC(=O)CSc1nc(N)c(C#N)cc1C#N | -117.8*
COc1ccc(Br)cc1C(=O)Nc1cc(C)cc(C)c1 | -61.9*
N/C(=N\OC(=O)c1cccc(Br)c1)c1ccc(Br)cc1 | -95.8*
CC(=O)OCCCN1c2ccccc2Nc2nnc(-c3ccccc3)cc21 | -155.3*
Cn1c(C(=O)Nc2ccc3c(c2)OCCO3)cc2sccc21 | -86.6*
SMILES | aSyn 5UTR act
O=C(Nc1ccc2c(c1)OCCO2)c1ccc(Br)o1 | -114.4*
Cc1c(Cl)cccc1NC(=O)c1cccc(OC(F)F)c1 | -75.6*
Nc1ccc(OCCc2ccccc2)cc1 | -76.4*
Cc1ccc(NC2Nc3cc(C)nn3S2)c(C)c1 (configuration not stated) | -138.3*
O=C(/C=C1\SC(=O)N(CC(=O)Nc2ccc(F)cc2)C1=O)Nc1ccc(Cl)cc1 | -195.9*
Cc1ccc(NC(=O)CCOc2ccccc2)cc1 | -203.2*
O=C(N/N=C/c1sc(=O)n(-c2ccccc2)c1Cl)c1ccccc1 | -83.9*
O=C(Nc1cccc([N+](=O)[O-])c1)c1ccc2c(c1)OCCO2 | -124.0*
COc1cc2nc(CN(C)Cc3ccc(OC)c(OC)c3OC)[nH]c(=O)c2cc1OC | -90.4*
Cc1ccc(NCC(=O)Nc2ccc(Br)cc2)cc1F | -77.2*
CN1CCN(c2ccc(NC(=O)c3ccc(-c4cccc([N+](=O)[O-])c4)o3)cc2)CC1 | -208.4*
C/C(=N\Nc1ccc(F)cc1F)c1ccc(Br)s1 | -81.0*
COc1ccccc1N1CCN(/N=C/c2cccc(O)c2)CC1 | -111.5*
COc1ccc(C(=O)Nc2nccs2)cc1OC | -71.4*
NC(=O)[C@@H]1CCCN1C(=O)c1ccc2oc(CCc3ccccc3)nc2c1 | -63.5*
Cc1cc(NC(=O)/C=C/c2ccccc2Cl)no1 | -248.6*
CC1CCC(NC(=O)c2cc3c(=O)n(C)c4ccccc4c3n2C)CC1 (configuration not stated) | -97.8*
COc1ccc(-c2nc(-c3cccnc3)no2)cc1OC | -131.7*
O=[N+]([O-])c1ccc(COc2ccccc2/C=N/O)cc1 | -132.3*
CCn1c(C)csc1=NC(=O)c1ccccc1O | -249.5*
CCC1CCCCN1S(=O)(=O)c1ccc2c(c1)CCN2C(C)=O (configuration not stated) | 57.0
O=C(COC(=O)CC1CCCC1)Nc1cc2c(cc1Cl)C(=O)c1ccccc1C2=O | -169.3*
COc1ccc(OC)c2sc(N(CCCN(C)C)C(=O)c3ccc(S(=O)(=O)N4CCc5ccccc5C4)cc3)nc12 | 100.3
COc1cccc(/C=N/Nc2ccc([N+](=O)[O-])cn2)c1O | 102.1
Cn1c(SCc2ccccc2)nnc1-c1ccco1 | -119.7*
SMILES | aSyn 5UTR act
CCSc1ncnc2c1sc1nc3c(cc12)COC(C)(C)C3 | -123.5*
CCOc1ccc(N/C(C)=C/C(=O)c2ccc(C)o2)cc1 | -78.6*
N#Cc1c(N2CCCC2)nc(N)c2c(N)nc(N3CCCC3)cc12 | -172.6*
c1ccc(C(Cc2nc(-c3ccccn3)no2)c2ccccc2)cc1 | -132.0*
Cc1ccc(C(=O)N2CCN3C(=O)c4ccccc4C23c2ccc(Cl)cc2)cc1 (configuration not stated) | -68.6*
O=C(Nc1ccc2ccccc2c1)c1cccc([N+](=O)[O-])c1 | -112.7*
O=S(=O)(c1ccc2c(c1)C(=NO)c1cc(S(=O)(=O)N3CCCCC3)ccc1-2)N1CCCCC1 | 96.5
C=CCn1c(O)c(N=NC(=S)Nc2cccc(C)c2)c2ccccc21 | 93.6
CCOc1ccc2nc(NC(=O)COC)sc2c1 | -97.2*
Cc1cc(C)nc(NC(=O)c2cc(-c3ccc(C)s3)nc3ccccc23)c1 | -61.6*
O=C(Nc1ccc2oc(-c3ccccc3F)nc2c1)c1ccccc1F | -188.0*
Cc1ccc(SCC(=O)Nc2ccc(-c3nnc(-c4ccco4)o3)cc2)cc1 | -105.9*
O=C(CSc1nnc(-c2cccc(F)c2)o1)N1CCOCC1 | -75.4*
c1ccc(CCc2nc3ccccc3[nH]2)cc1 | -120.2*
NC(=O)c1ccccc1OCCOc1ccc(Br)cc1 | -62.9*
OC(COc1ccc(-c2ccccc2)cc1)CN1CCOCC1 (configuration not stated) | -72.8*
Cn1ncc(Br)c1C(=O)Nc1ccc(Br)cn1 | -89.5*
CN(C)C(=O)N1CCN(c2nc(-c3ccccc3)cs2)CC1 | -191.6*
Cc1ccc2c(C)nc(Nc3nc(CSc4nc5ccccc5[nH]4)cc(=O)[nH]3)nc2c1 | 55.4
Cc1nnc(SCc2cccc3ccccc23)s1 | -89.8*
Nc1c(C(=O)Nc2ccc3c(c2)OCCO3)nnn1Cc1cccc(Cl)c1 | -152.9*
O=C(O)c1cccc(COc2ccc3c(c2)CCC3)c1 | 80.6
CCOC(=O)c1ccc(NCc2nc3ccccc3[nH]2)cc1 | -149.3*
CCOC(=O)c1c(C)[nH]c(C(=O)CSc2ccc(Cl)cc2)c1C | -129.5*
COCc1c(C(=O)Nc2ccc(Cl)cc2F)oc2ccccc12 | -116.3*
SMILES | aSyn 5UTR act
Cc1cc(C)cc(NC(=O)CSc2nnc(-c3ccccc3C)o2)c1 | -119.3*
O=C(Nc1ccc(N2CCOCC2)cc1)c1cc2ccccc2o1 | -109.9*
COc1ccc(S(=O)(=O)NCc2ccccn2)cc1NC(=O)c1ccccc1 | -62.3*
Cc1ccc2nc3sc(C(=O)N4CCCc5ccccc54)c(N)c3cc2c1 | -157.7*
CC(C)c1ccc(NC(=O)N2CCc3ccccc3C2)cc1 | -261.1*
C=CCSc1nc2ccccc2n1C(=O)/C=C/c1ccc(OC)c(OC)c1 | -219.4*
COC(=O)C(=Cc1ccccc1[N+](=O)[O-])C(=O)OC | -239.8*
c1csc(-c2nc3c4ccccc4c4ccccc4c3[nH]2)c1 | -72.9*
CCOC(=O)c1ccc(NC(=O)Nc2ncccc2C)cc1 | -102.4*
CCn1c2ccccc2c2cc(NC(=O)CN(C)CC(=O)Nc3ccc(N4CCOCC4)cc3)ccc21 | -143.3*
Cc1ccc(C)c(NC(=O)c2ccccn2)c1 | -72.1*
Cc1ccc2nc(-c3ccc(NC(=O)COC(=O)c4ccc(=O)[nH]c4)cc3)sc2c1 | -66.9*
c1ccc(-n2ncc3c(NCc4cccnc4)ncnc32)cc1 | -114.3*
Cc1ccccc1C(=O)NC(=S)NCCc1ccccc1 | -65.8*
CC(=O)c1ccc(N2Cc3ccccc3/C2=N\C(=O)Nc2ccccc2)cc1 | -98.5*
COc1cc(/C=N/NC(=O)c2ccoc2C)cc(OC)c1O | -90.0*
Fc1ccccc1CSCc1nc2ccccc2[nH]1 | -133.3*
